ChEMBL document CHEMBL2218924, “A broad activity screen in support of a chemogenomic map for kinase signalling research and drug discovery” (Biochem J, 2013)

Key:
[1] = biological target: T1, Serine/threonine-protein kinase TBK1 (Homo sapiens) (UniProt Q9UHD2); details: at 10 µM
T1 sequence (whole entry): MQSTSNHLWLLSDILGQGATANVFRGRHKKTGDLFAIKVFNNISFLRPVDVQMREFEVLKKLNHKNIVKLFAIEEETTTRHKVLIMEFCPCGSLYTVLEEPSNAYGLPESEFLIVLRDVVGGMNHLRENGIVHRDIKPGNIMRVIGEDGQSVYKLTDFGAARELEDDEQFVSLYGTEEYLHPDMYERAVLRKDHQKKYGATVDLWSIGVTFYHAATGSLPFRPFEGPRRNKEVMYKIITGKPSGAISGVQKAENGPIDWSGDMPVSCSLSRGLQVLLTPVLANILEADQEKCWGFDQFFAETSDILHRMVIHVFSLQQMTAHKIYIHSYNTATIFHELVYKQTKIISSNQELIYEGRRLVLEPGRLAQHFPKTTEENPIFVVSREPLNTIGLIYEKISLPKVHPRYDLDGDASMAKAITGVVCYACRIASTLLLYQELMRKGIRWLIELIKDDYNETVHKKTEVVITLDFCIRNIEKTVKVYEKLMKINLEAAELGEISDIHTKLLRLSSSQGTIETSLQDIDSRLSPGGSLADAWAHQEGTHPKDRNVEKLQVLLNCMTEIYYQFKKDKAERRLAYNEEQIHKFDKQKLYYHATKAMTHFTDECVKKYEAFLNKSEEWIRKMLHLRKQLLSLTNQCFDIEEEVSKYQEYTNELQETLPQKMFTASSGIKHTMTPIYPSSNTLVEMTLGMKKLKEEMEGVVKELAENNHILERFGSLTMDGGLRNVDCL

[2] = biological target: Insulin-like growth factor 1 receptor (Homo sapiens) (UniProt P08069); details: at 10 µM
[3] = biological target: T2, Inhibitor of nuclear factor kappa-B kinase subunit beta (Homo sapiens) (UniProt O14920); details: at 10 µM
T2 sequence (whole entry): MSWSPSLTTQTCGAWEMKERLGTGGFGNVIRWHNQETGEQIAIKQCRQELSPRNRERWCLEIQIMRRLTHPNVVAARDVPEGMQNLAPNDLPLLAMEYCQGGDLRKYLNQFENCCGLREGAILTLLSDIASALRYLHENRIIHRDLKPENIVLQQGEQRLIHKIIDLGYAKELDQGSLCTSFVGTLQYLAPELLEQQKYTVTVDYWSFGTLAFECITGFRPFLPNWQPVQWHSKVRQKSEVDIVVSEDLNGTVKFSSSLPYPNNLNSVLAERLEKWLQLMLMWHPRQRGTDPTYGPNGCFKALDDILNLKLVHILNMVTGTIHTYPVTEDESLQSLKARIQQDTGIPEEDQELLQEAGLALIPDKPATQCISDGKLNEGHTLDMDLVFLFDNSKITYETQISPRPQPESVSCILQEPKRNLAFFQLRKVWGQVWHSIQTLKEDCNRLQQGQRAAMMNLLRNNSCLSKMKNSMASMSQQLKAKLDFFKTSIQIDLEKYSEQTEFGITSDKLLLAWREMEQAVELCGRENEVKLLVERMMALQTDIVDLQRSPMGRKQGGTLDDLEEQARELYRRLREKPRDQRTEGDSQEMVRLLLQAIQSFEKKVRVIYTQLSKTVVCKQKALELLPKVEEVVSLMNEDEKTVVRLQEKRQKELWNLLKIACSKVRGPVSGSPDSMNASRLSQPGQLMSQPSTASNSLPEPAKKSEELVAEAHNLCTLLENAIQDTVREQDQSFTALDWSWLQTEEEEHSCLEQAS

[4] = biological target: Insulin receptor (Homo sapiens) (UniProt P06213); details: at 1 µM
[5] = biological target: Insulin receptor (Homo sapiens) (UniProt P06213); details: at 10 µM
[6] = biological target: Interleukin-1 receptor-associated kinase 1 (Homo sapiens) (UniProt P51617); details: at 1 µM
[7] = biological target: Interleukin-1 receptor-associated kinase 1 (Homo sapiens) (UniProt P51617); details: at 10 µM
[8] = biological target: T3, Interleukin-1 receptor-associated kinase 4 (Homo sapiens) (UniProt Q9NWZ3); details: at 1 µM
T3 sequence (whole entry): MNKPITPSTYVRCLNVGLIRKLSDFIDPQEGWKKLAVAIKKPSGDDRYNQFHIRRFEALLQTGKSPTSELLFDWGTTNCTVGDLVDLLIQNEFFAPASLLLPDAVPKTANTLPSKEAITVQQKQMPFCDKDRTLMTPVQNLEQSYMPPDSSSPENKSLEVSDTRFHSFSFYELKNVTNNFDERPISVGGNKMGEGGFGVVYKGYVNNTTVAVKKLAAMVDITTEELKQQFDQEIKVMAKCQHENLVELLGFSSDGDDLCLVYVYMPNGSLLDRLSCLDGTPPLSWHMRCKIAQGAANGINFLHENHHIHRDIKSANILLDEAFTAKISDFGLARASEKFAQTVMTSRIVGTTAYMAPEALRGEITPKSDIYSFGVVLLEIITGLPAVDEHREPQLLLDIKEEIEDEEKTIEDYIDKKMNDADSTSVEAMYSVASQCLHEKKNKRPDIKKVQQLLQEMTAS

[9] = biological target: T3, Interleukin-1 receptor-associated kinase 4 (Homo sapiens); details: at 10 µM
[10] = biological target: Insulin receptor-related protein (Homo sapiens) (UniProt P14616); details: at 10 µM
[11] = biological target: T4, Inhibitor of nuclear factor kappa-B kinase subunit alpha (Homo sapiens) (UniProt O15111); details: at 10 µM
T4 sequence (whole entry): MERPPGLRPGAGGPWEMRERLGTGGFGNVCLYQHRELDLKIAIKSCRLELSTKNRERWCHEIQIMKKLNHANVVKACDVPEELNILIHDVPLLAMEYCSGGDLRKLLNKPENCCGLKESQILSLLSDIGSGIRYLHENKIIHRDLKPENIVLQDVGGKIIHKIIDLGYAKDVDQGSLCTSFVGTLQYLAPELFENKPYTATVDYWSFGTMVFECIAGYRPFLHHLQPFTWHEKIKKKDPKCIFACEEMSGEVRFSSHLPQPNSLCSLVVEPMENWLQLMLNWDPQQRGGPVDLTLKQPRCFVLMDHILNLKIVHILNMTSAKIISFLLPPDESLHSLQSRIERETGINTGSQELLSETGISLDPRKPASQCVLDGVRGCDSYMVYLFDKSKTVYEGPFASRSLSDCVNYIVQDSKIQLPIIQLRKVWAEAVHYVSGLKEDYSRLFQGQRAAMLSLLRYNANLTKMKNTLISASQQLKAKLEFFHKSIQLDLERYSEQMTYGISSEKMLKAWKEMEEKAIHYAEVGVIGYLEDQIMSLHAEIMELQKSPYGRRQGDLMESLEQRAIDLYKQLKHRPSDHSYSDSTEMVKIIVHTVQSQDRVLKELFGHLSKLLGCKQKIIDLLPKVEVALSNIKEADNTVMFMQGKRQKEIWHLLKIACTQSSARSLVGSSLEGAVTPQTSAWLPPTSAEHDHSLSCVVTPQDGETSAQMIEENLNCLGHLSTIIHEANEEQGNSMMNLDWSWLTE

[12] = biological target: Insulin receptor (Homo sapiens) (UniProt P06213); details: at 10 µM; remark: listed apart in the source
[13] = biological target: Insulin receptor (Homo sapiens) (UniProt P06213); details: at 1 µM; remark: listed apart in the source
[14] = biological target: T5, Tyrosine-protein kinase ITK/TSK (Homo sapiens) (UniProt Q08881); details: at 1 µM
T5 sequence (whole entry): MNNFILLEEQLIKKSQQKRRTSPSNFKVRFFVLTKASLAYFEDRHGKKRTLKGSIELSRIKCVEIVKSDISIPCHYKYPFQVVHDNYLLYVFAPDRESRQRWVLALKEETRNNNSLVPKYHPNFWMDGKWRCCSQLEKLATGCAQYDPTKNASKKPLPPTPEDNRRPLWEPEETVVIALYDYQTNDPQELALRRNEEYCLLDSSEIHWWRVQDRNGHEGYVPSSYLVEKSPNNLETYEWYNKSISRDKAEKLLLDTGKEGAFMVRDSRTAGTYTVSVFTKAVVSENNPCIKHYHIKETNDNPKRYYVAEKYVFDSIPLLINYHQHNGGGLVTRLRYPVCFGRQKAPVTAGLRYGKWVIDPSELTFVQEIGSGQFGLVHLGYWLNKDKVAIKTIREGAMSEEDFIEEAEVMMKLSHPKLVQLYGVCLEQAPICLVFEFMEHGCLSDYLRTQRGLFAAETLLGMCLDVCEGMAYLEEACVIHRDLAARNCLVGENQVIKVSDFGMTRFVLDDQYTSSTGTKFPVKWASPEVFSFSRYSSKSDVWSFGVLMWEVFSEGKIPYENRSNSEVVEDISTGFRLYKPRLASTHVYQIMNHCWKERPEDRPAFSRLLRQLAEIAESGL

[15] = biological target: T2, Inhibitor of nuclear factor kappa-B kinase subunit beta (Homo sapiens); details: at 1 µM
[16] = biological target: Insulin receptor-related protein (Homo sapiens) (UniProt P14616); details: at 1 µM
[17] = biological target: T4, Inhibitor of nuclear factor kappa-B kinase subunit alpha (Homo sapiens); details: at 1 µM

Chain of Insulin receptor (Homo sapiens) (P06213 28-758 limits assumed): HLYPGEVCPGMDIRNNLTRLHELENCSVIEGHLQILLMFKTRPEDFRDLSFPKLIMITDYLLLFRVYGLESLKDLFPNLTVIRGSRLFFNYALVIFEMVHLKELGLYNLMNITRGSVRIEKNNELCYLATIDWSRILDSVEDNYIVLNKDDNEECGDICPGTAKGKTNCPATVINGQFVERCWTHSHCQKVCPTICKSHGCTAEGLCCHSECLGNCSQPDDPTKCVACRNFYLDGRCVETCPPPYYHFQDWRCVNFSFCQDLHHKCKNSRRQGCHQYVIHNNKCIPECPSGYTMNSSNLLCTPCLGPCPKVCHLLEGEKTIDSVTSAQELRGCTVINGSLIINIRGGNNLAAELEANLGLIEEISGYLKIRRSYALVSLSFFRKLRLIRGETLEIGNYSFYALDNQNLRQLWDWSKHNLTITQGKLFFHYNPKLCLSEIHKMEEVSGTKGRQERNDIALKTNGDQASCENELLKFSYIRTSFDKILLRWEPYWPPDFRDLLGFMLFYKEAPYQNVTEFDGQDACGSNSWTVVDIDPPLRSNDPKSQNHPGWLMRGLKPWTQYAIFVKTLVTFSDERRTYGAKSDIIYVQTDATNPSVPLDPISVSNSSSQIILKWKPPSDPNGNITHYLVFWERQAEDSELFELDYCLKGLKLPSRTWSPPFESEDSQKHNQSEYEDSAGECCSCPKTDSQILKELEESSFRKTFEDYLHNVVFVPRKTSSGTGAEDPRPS
Chain of Insulin receptor (Homo sapiens) (P06213 763-1382 limits assumed): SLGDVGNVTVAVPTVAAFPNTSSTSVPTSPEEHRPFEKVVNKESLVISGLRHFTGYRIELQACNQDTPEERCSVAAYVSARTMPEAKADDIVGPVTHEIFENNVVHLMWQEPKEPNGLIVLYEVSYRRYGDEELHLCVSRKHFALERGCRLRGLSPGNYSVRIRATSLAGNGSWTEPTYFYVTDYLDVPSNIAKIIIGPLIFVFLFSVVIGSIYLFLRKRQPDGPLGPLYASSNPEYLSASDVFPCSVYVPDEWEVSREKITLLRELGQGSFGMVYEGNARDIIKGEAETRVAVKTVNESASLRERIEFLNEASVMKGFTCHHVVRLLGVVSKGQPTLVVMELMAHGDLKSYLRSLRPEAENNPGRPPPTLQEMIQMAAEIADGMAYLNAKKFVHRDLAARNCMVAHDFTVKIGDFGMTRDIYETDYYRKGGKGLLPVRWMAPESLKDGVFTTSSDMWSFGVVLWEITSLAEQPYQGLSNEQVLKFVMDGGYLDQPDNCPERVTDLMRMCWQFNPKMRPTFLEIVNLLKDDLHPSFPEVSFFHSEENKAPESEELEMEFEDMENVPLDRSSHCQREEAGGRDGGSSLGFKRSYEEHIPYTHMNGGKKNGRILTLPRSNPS
Chain of Interleukin-1 receptor-associated kinase 1 (Homo sapiens) (P51617 whole entry, looked up): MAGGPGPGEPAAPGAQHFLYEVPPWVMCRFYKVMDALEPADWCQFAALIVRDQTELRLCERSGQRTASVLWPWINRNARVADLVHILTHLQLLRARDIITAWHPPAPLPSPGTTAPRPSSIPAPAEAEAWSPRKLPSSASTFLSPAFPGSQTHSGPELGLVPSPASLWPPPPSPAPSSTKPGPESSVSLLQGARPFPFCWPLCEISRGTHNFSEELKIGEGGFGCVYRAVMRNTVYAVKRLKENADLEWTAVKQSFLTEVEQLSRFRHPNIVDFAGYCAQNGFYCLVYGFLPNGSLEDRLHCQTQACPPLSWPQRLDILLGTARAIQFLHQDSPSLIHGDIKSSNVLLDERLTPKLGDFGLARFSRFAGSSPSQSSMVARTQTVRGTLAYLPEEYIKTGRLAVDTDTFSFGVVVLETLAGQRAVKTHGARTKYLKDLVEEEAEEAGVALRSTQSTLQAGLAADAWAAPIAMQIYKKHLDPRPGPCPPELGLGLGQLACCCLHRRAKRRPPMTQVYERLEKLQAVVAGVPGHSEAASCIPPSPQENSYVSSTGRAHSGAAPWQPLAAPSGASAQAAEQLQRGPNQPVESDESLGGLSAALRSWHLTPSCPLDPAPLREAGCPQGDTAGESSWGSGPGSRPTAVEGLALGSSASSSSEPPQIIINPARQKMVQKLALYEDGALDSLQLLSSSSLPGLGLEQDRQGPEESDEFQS
Chain of Insulin receptor-related protein (Homo sapiens) (P14616 27-742 limits assumed): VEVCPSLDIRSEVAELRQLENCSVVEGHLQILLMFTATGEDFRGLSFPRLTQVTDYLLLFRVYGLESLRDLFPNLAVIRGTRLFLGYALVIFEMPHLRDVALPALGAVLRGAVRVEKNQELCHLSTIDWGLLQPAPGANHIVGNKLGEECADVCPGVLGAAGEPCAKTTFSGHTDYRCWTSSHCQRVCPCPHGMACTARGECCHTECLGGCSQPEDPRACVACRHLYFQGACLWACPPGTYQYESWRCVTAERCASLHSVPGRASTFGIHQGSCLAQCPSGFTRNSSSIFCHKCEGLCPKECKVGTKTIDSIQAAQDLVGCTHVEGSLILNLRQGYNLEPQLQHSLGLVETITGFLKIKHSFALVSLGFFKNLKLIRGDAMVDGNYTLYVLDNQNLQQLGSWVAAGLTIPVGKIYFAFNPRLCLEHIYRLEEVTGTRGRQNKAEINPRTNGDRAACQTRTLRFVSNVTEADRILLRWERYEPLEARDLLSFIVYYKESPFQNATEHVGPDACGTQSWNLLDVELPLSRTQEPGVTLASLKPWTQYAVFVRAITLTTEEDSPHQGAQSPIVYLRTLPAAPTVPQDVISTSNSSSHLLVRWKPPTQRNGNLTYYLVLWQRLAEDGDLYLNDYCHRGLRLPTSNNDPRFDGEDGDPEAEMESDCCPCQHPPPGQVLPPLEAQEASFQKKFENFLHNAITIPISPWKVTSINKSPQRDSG
Chain of Insulin receptor-related protein (Homo sapiens) (P14616 747-1297 limits assumed): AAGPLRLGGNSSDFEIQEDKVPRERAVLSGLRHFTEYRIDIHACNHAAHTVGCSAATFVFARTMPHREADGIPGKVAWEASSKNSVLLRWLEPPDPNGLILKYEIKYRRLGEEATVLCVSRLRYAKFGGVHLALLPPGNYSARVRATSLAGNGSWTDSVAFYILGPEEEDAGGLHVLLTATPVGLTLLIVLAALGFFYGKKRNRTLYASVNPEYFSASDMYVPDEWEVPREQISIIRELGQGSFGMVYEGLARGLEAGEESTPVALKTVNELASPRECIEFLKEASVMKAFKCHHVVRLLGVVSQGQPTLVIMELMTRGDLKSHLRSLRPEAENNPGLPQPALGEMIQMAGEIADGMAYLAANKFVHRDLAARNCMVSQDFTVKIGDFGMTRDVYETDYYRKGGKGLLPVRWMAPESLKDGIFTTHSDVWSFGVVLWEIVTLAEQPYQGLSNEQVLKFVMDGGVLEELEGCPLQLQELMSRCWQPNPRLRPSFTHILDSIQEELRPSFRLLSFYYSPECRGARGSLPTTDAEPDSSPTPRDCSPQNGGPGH
Chain of Insulin-like growth factor 1 receptor (Homo sapiens) (P08069 31-736 limits assumed): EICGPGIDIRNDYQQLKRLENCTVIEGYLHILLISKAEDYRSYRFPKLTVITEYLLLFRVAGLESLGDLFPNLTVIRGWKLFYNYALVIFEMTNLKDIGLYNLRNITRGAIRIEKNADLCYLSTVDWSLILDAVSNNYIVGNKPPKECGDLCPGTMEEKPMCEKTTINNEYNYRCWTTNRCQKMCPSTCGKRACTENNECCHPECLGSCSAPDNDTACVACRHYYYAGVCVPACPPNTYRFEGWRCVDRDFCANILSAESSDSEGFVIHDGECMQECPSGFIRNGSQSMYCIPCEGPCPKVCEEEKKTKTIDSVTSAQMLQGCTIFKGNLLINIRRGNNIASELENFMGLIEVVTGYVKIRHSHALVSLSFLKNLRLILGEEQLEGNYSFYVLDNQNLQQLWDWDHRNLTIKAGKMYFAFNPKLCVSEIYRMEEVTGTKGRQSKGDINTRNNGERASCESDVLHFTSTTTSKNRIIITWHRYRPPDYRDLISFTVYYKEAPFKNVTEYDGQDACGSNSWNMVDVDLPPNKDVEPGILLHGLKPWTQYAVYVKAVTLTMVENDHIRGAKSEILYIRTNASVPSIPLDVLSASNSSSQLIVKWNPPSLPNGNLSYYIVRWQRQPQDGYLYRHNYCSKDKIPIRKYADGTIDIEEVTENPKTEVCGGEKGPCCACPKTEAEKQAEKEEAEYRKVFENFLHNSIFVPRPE
Chain of Insulin-like growth factor 1 receptor (Homo sapiens) (P08069 741-1367 limits assumed): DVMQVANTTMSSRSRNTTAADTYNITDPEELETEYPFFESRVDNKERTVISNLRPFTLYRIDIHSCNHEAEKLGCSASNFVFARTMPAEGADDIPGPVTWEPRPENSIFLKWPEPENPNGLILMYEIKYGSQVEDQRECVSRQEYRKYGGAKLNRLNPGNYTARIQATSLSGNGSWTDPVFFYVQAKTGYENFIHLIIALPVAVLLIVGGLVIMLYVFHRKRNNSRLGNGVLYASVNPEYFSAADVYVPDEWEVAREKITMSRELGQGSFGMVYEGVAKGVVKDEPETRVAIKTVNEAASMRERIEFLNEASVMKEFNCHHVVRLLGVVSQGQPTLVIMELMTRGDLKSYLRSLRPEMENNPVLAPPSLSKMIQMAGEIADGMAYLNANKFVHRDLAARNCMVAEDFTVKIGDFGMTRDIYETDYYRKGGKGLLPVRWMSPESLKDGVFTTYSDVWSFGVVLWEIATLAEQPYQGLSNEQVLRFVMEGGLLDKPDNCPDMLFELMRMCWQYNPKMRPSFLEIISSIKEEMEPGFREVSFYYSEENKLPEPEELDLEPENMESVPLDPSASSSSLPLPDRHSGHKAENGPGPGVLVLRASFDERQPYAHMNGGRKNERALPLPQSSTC

SMILES: N#Cc1c(NC(=O)c2cccc3ccccc23)sc2c1CCCC2
- residual activity [1]: 73%
- residual activity [2]: 124%
- residual activity [3]: 100%
- residual activity [4]: 137%
- residual activity [5]: 92%
- residual activity [6]: 94%
- residual activity [7]: 95%
- residual activity [8]: 96%
- residual activity [9]: 72%
- residual activity [10]: 72%

SMILES: CSc1nc(-c2ccc(F)cc2)c(-c2ccnc(NC(C)c3ccccc3)c2)[nH]1 (stereo not given)
- residual activity [1]: 77%
- residual activity [11]: 95%
- residual activity [4]: 126%
- residual activity [12]: 93%
- residual activity [13]: 102%
- residual activity [5]: 98%
- residual activity [8]: 23%
- residual activity [9]: 13%
- residual activity [10]: 73%
- residual activity [14]: 70%

SMILES: COc1cc2nccc(Oc3ccc(NC(=O)Nc4cc(C)on4)c(Cl)c3)c2cc1OC
- residual activity [1]: 68%
- residual activity [15]: 104%
- residual activity [3]: 102%
- residual activity [6]: 82%
- residual activity [16]: 102%
- residual activity [10]: 29%

SMILES: O=C(Nc1ccc(Cl)cc1)c1ccccc1NCc1ccncc1
- residual activity [4]: 100%
- residual activity [12]: 79%
- residual activity [13]: 102%
- residual activity [5]: 100%

SMILES: CC(C)(C)c1nc2c3ccc(F)cc3c3c(=O)[nH]ccc3c2[nH]1
- residual activity [1]: 3%
- residual activity [17]: 52%
- residual activity [11]: 32%
- residual activity [3]: 27%
- residual activity [6]: 55%
- residual activity [7]: 62%
- residual activity [8]: 61%
- residual activity [9]: 53%
- residual activity [16]: 101%
- residual activity [10]: 52%
